T cruzi growth-1: inhibitors of T. cruzi proliferation. T. cruzi beta-gal in NIH3T3, GalScreen luminescence, 90 h. inhibition, % at 8.34 µM. 77,000 tested, 5.9% active;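 active = mean inhibition above about 93%, with at least 55% of replicates each passing it, limit read from the data, passing the limit was not always enough; inconclusive = only one of those two conditions holds; inactive = neither condition holds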
C diff HTS: inhibitors of Clostridium difficile growth | Clostridium difficile clinical isolate growth, OD600, 24 h; stronger effect = lower value | growth activity, negative = inhibition, % at 16 µg/mL (by protocol) | 86,000 tested, 0.25% active | AID 1259249;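 active = mean growth activity at or below -80% and every replicate also at or below -80%; inconclusive = mean at or below -80% but some replicate above -80%; inactive = mean growth activity above -80%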;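 note: 0% = DMSO wells and -100% = levofloxacin 16 µg/mL wells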
Pf Dd2 inh: blocks growth of Plasmodium falciparum Dd2 parasites. AID 1159554. 94,000 tested, 2.3% active. activity change, % at 10 µM. P. falciparum Dd2 growth, SYBR Green, 72 h; stronger effect = lower value; in the data active = activity change below about -80%; inconclusive = no clear call, values can overlap the other calls
T cruzi growth-2: inhibitors of T. cruzi proliferation; 5,600 tested, 72% active; shares compounds with T cruzi growth-1; AID 651739; T. cruzi beta-gal in NIH3T3, GalScreen luminescence, 90 h; inhibition, % at 8.35 µM;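 active = mean replicate inhibition above about 95% and at least 55% of replicates individually reaching it, limit read from the data; inconclusive = only one of the two criteria is met; inactive = neither criterion is met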
T cruzi growth-3: Trypanosoma cruzi proliferation inhibition; 5,600 tested, 21% active; T. cruzi beta-gal in NIH3T3, GalScreen luminescence, 90 h; shares compounds with T cruzi growth-1; inhibition, % at 2.09 µM;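 active = mean inhibition above about 95%, with at least 55% of replicates also reaching it, limit read from the data; inconclusive = meets just one of the two conditions; inactive = meets neither condition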;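 note: plate controls were neutral control median for no effect and positive control median for full effect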
NIH3T3 tox: NIH/3T3 (mouse) viability loss | shares compounds with T cruzi growth-1 | NIH/3T3 viability, CellTiter-Glo ATP luminescence, 90 h | cytotoxicity (signal decrease), % at 8.35 µM | 5,600 tested, 14% active;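 active = mean signal decrease across replicates above about 35% based on untreated-well scatter, with enough replicates individually passing, limit read from the data; inconclusive = no rule stated though some were filed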;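 note: 0% = median of neutral control wells and 100% = median of positive control wells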
3T3 cytotox 2: kills mouse NIH/3T3 fibroblasts; 5,600 tested, 56% active; inhibition, % at 24.9 µM; AID 651744; shares compounds with T cruzi growth-1; NIH/3T3 viability, CellTiter-Glo ATP luminescence, 90 h;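 active = mean loss of cell viability signal at or above a set limit, and enough replicates individually reaching it; inconclusive = meets only the mean limit or only the replicate share; inactive = meets neither condition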;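 note: 0% = median of neutral control wells and 100% = median of positive control wells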
The depositor's hits bear a star; ? = inconclusive; · = not tested or not shown. Rows were chosen to be rich in hits. Some 6.7% of all compounds tested hit in one or more screens of this group.

SMILES | T cruzi growth-1 | C diff HTS | Pf Dd2 inh | T cruzi growth-2 | T cruzi growth-3 | NIH3T3 tox | 3T3 cytotox 2
C[C@@H]1CN([C@H](C)CO)C(=O)c2c(c3ccccc3n2C)-c2ccccc2CO[C@H]1CN(C)S(=O)(=O)c1ccsc1 | 106.6* | -2.3 | -86.5* | 104.9* | 62.5 | -28.4 | 1.9
Cc1ccc(S(=O)(=O)N(C)C[C@@H]2OCCCC[C@@H](C)Oc3ccc(NC(=O)Nc4c(C)noc4C)cc3C(=O)N([C@@H](C)CO)C[C@@H]2C)cc1 | -6.2 | 5.1 | -39.1 | · | · | · | ·
CCCC#Cc1ccc([C@@H]2[C@@H](CO)N3CCCCN(Cc4cccnc4)C[C@H]23)cc1 | ? | 6.8 | -65.5 | 101.6* | 35.5 | 7.5 | 81.9*
C[C@H](CO)N1C[C@H](C)[C@@H](CN(C)Cc2ccc(C(=O)O)cc2)Oc2c(NC(=O)Nc3ccccc3)cccc2C1=O | · | 1.4 | -2.6 | · | · | · | ·
C[C@H]1CN([C@@H](C)CO)S(=O)(=O)c2ccc(/C=C/c3ccccc3)cc2O[C@H]1CN(C)C(=O)Nc1ccc(F)cc1 | 10.7 | -1.8 | 14.6 | · | · | · | ·
C[C@@H]1CN([C@@H](C)CO)C(=O)c2cc(NC(=O)C3CCCCC3)ccc2O[C@@H](C)CCCCO[C@@H]1CN(C)Cc1ccccc1 | 96.7 | -1.8 | -23.3 | · | · | · | ·
OC[C@@H]1CC[C@@H]2O[C@H](CCc3ccc(-c4ccc(F)cc4)cc3)[C@H](n3cc(C4CC4)nn3)C[C@@H]2O1 | · | -9.3 | -77.7 | · | · | · | ·
O=C(C[C@H]1C=C[C@@H](NC(=O)c2ccccc2)[C@H](CO)O1)NCCc1ccncc1 | 11.5 | -2.1 | 17.9 | · | · | · | ·
O=C(C1CCOCC1)N1CC2(C1)[C@@H](c1ccccc1)[C@@H](CO)N2Cc1ccccc1F | · | 11.1 | -1.9 | · | · | · | ·
CCCC#Cc1ccc2c(c1)O[C@H](CN(C)C(=O)CC1CC1)[C@@H](C)CN([C@@H](C)CO)S2(=O)=O | 111.0* | -3.2 | -46.4 | 103.6* | 70.5 | 7.9 | 47.7*
Cc1ccc(S(=O)(=O)N(C)C[C@H]2Oc3ncc(C#CCC(C)C)cc3C(=O)N([C@@H](C)CO)C[C@H]2C)cc1 | 105.5* | -10.1 | -38.4 | 104.4* | 77.4 | 33.4 | 92.7*
COc1ccc2c3c(n(C)c2c1)[C@H](CO)N(C(=O)NC1CCCC1)CC31CCN(C)CC1 | · | -2.6 | -60.1 | · | · | · | ·
COc1ccc2c3c([nH]c2c1)[C@@H](CO)N(Cc1ccncc1)CC31CCN(C(=O)Cc2ccncc2)CC1 | · | 2.0 | -8.3 | · | · | · | ·
CCS(=O)(=O)Nc1ccc2c(c1)C(=O)N(C)C[C@H](OC)[C@@H](C)CN(CC1CCCC1)[C@H](C)CO2 | -34.9 | -3.7 | -43.3 | · | · | · | ·
CC(C)CC#Cc1ccc2c(c1)O[C@@H](CN(C)C(=O)C1CCCCC1)[C@H](C)CN([C@H](C)CO)S2(=O)=O | 114.0* | 17.4 | -65.7 | 100.2* | 111.5* | -2.1 | 103.9*
COc1ccccc1NC(=O)N1CCCCN2[C@@H](CO)[C@@H](c3ccc(-c4cccc(C#N)c4)cc3)[C@@H]2C1 | 88.8 | 25.4 | -44.8 | · | · | · | ·
CCCNC(=O)Cc1ccc(N)cc1 | · | -8.0 | · | · | · | · | ·
C[C@@H]1CCCCO[C@H](CN(C)Cc2ccc(C(F)(F)F)cc2)[C@H](C)CN([C@@H](C)CO)C(=O)c2cc(NS(=O)(=O)c3cccs3)ccc2O1 | 112.6* | -5.0 | -44.2 | 97.0* | 104.2* | 18.2 | 103.0*
O=C(C1CC1)N1CCCCN2[C@@H](CO)[C@@H](c3ccc(C#CC4(O)CCCC4)cc3)[C@@H]2C1 | 13.6 | -3.5 | 26.0 | · | · | · | ·
C[C@H]1CN([C@@H](C)CO)C(=O)Cc2cc(NC(=O)Nc3cccc4ccccc34)ccc2O[C@@H]1CN(C)Cc1ccc(-c2ccccc2)cc1 | 101.9* | 10.2 | -34.1 | 109.4* | 107.4* | 1.0 | 3.5
O=C(C[C@H]1CC[C@@H]2[C@H](COC[C@H](O)CN2CCC(F)(F)F)O1)NCc1ccc(Oc2ccccc2)cc1 | -2.2 | -4.2 | · | · | · | · | ·
COc1ccc(S(=O)(=O)N(C)C[C@@H]2Oc3c(NC(=O)Nc4cccc5ccccc45)cccc3C(=O)N([C@@H](C)CO)C[C@@H]2C)cc1 | 109.0* | 6.7 | -47.8 | 32.6 | -16.0 | -4.2 | 48.9*
